From PubChem BioAssay
Active and inactive are the calls of the source.

Legend:
[1] = E. coli DRC41 culture turbidity changes, primary screen, E. coli filamentation inducer project, strain DRC41, OD650, 48 h (AID 1152);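 further: E. coli MC1000 strain DRC41 lacking acrAB efflux pump and sulA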; conditions: E. coli DRC41 (acrAB sulA), higher = more signal, called active from +8 up or from −8 down
[2] = small-molecule binders of probe aLefty1, primary screen, biochemical, small-molecule microarray, 635/667 nm fluorescence (AID 1153); conditions: higher = more signal;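 further: score merges spot fluorescence with signal-to-noise ratio from the scanned slide images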
[3] = PSAC antagonists in infected red cells, primary screen, cell-based, P. falciparum Indochina, OD700, 1 h (AID 1154); conditions: P. falciparum Indochina infected RBC osmotic lysis, higher = more signal, called active from +8 up or from −8 down
[4] = PSAC antagonists in infected red cells, primary screen, cell-based, P. falciparum Indochina, OD700, 2 h (AID 1155);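 further: lysis reports solute entry through the parasite surface anion channel PSAC; channel blockers reduce lysis of infected cells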; conditions: P. falciparum Indochina infected erythrocytes, osmotic lysis OD700; higher = more signal, called active from +8 up or from −8 down
[5] = osmotic lysis modulators in infected erythrocytes, primary screen, PSAC antagonist project, cell-based, P. falciparum Indochina, OD700, 3 h (AID 1156); conditions: higher = more signal, called active from +8 up or from −8 down
[6] = PSAC antagonists in infected red cells, primary screen, cell-based, P. falciparum Indochina, OD700, 18 h (AID 1157); conditions: P. falciparum Indochina infected erythrocytes, osmotic lysis OD700, 18 h; higher = more signal, called active from +8 up or from −8 down
[7] = modulators of S6 phosphorylation in cells, primary screen, cell-based, A549, cytoblot, luminescence, serum-stimulated (AID 1158); conditions: A549 phospho-S6 cytoblot, 5 h, higher = more signal;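 further: serum-stimulated A549 lung adenocarcinoma cells; signal is phosphorylated S6 detected by cytoblot immunostaining with HRP secondary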
[8] = biological target: NADPH oxidase 2 (Homo sapiens) (UniProt P04839); assay: NOX2-dependent H2O2 signal modulators, primary screen, NOX inhibitor project, cell-based, HEK293-NOX2, PMA-stimulated, Amplex Red fluorescence (AID 1159); conditions: 45 min, higher = more signal, called active from +8 up or from −8 down; further: test concentration not given here
[9] = biological target: NADPH oxidase 4 (Homo sapiens) (UniProt Q9NPH5); assay: NOX4-dependent H2O2 signal modulators, primary screen, NOX inhibitor project, cell-based, HEK293-NOX4, tetracycline-induced, Amplex Red fluorescence (AID 1160); conditions: 45 min, higher = more signal, called active from +8 up or from −8 down
[10] = biological target: NADPH oxidase 5 (Homo sapiens) (UniProt Q96PH1); assay: NOX5-dependent H2O2 signal modulators, primary screen, NOX inhibitor project, cell-based, HEK293-NOX5, Amplex Red fluorescence (AID 1161); conditions: HEK293-NOX5, ionomycin, 45 min, higher = more signal
[11] = A549 cell viability effects, profiling panel, calcein-AM fluorescence, 48 h, basal (AID 1162); conditions: higher = more signal; further: test concentration not given here
[12] = adipocyte viability effects, profiling panel, cell-based, 3T3-L1 adipocytes, calcein-AM fluorescence, 48 h, basal (AID 1163); conditions: 3T3-L1 adipocytes viability, higher = more signal; further: test concentration not given here
[13] = HepG2 cell viability effects, profiling panel, calcein-AM fluorescence, 48 h, basal (AID 1164); conditions: higher = more signal; further: test concentration not given here
[14] = MM1S cell viability effects, profiling panel, calcein-AM fluorescence, 48 h, basal (AID 1165); conditions: higher = more signal;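 further: viability of MM1S multiple myeloma cells under basal unstimulated conditions; test concentration not given here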
[15] = basal RPMI8226 viability, no added stimulus, profiling panel, cell-based, calcein-AM fluorescence, 48 h, PK04 Diversity Set (AID 1166); conditions: RPMI8226 myeloma viability, higher = more signal;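 further: cells grown under basal conditions without added stimulus; test concentration not given here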
[16] = basal HepG2 mitochondrial membrane potential changes, profiling panel, cell-based, JC-1 fluorescence, 24 h, 100 nL compound (AID 1167); conditions: higher = more signal; further: test concentration not given here
[17] = basal 3T3-L1 adipocyte mitochondrial potential changes, profiling panel, cell-based, JC-1 fluorescence, 3T3-L1 adipocytes, 24 h, 100 nL compound (AID 1168); conditions: JC-1 mitochondrial fluorescence, higher = more signal, called active from +8 up or from −8 down; further: test concentration not given here
[18] = basal RPMI8226 mitochondrial membrane potential changes, profiling panel, cell-based, JC-1 fluorescence, 24 h, 100 nL compound (AID 1169); conditions: RPMI8226 myeloma, JC-1 mitochondrial potential fluorescence, higher = more signal; further: test concentration not given here
[19] = basal MM1S mitochondrial membrane potential changes, profiling panel, cell-based, JC-1 fluorescence, 24 h, 100 nL compound (AID 1170); conditions: higher = more signal; further: test concentration not given here
[20] = A549 lung cancer cell viability effects, profiling panel, resazurin fluorescence, 24 h, PK04 Diversity Set (AID 1171); conditions: higher = more signal, called active from +8 up or from −8 down; further: test concentration not given here

Chain of NADPH oxidase 4 (Homo sapiens) (Q9NPH5 whole entry, looked up): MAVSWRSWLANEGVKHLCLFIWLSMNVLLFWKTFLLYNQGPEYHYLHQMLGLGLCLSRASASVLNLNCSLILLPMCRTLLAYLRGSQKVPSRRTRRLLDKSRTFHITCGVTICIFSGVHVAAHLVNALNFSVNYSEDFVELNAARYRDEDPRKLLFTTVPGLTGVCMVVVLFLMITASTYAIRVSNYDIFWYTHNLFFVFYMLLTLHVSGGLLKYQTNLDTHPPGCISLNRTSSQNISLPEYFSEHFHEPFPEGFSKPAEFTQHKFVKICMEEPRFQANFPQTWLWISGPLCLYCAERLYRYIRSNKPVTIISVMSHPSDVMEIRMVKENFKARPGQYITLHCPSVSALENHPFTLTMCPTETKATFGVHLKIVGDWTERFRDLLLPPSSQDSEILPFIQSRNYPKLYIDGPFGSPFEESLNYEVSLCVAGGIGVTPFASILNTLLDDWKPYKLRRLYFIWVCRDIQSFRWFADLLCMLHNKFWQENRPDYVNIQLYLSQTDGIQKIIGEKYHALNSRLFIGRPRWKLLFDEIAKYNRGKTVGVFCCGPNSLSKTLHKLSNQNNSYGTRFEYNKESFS
Chain of NADPH oxidase 2 (Homo sapiens) (P04839 whole entry, looked up): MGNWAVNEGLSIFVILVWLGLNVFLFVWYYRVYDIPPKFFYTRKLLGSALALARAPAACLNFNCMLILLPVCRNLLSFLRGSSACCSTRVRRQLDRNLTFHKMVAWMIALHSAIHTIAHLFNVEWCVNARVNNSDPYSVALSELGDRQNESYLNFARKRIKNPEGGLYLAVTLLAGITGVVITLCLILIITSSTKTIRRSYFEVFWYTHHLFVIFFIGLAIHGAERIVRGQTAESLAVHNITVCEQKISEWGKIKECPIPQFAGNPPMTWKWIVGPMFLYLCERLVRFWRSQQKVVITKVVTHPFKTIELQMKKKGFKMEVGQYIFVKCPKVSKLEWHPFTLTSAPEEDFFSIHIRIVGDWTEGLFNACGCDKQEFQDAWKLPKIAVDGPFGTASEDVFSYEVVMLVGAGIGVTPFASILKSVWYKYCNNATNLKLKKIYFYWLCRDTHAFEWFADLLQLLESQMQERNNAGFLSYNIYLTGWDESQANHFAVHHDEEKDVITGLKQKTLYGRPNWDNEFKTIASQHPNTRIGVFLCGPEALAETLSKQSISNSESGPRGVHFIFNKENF
Chain of NADPH oxidase 5 (Homo sapiens) (Q96PH1 whole entry, looked up): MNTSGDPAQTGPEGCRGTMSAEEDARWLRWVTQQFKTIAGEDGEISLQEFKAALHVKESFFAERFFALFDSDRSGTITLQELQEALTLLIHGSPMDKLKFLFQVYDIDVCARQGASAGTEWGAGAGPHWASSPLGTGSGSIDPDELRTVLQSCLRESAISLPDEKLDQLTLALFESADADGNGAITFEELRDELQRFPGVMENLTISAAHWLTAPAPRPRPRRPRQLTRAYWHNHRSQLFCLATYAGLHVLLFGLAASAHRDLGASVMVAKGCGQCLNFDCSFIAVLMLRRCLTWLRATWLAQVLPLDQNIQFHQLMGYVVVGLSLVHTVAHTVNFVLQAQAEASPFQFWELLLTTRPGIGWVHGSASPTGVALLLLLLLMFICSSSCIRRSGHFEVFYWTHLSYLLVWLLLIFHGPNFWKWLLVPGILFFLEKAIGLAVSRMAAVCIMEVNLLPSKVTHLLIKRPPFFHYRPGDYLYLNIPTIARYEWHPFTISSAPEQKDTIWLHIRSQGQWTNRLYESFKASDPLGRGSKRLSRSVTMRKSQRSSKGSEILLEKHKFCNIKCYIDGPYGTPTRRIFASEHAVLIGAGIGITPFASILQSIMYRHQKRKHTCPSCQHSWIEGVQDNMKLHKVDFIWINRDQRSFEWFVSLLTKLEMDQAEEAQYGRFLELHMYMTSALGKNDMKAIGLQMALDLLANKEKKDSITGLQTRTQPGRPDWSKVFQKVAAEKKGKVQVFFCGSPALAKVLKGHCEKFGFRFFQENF

Row | SMILES | z-score [1] | composite z-score [2] | z-score [3] | z-score [4] | z-score [5] | z-score [6] | z-score [7] | z-score [8] | z-score [9] | z-score [10] | z-score [11] | z-score [12] | z-score [13] | z-score [14] | z-score [15] | z-score [16] | z-score [17] | z-score [18] | z-score [19] | z-score [20]
1 | CC(C)[C@@H](C(=O)O)n1cc(C2(O)CCCCC2)nn1 | -0.0464 (inactive) | -0.188 | -0.477 (inactive) | -0.436 (inactive) | -2.15 (inactive) | -0.89 (inactive) | 0.0556 | -1.09 (inactive) | -0.176 (inactive) | -0.658 | 0.566 | 1.51 | -0.294 | 0.248 | 0.215 | 0.727 | 0.639 (inactive) | -0.302 | -0.394 | 0.194 (inactive)
2 | O=C1OCCC=C[C@H]2OC34C=CCN(c5ccc(Cl)cc5)C(=O)[C@H]3N(CCCO)C(=O)[C@@H]4C12 (stereo not given in full) | 0.565 (inactive) | -0.221 | 0.991 (inactive) | -0.131 (inactive) | 0.319 (inactive) | -0.652 (inactive) | 1.61 | 0.736 (inactive) | -0.818 (inactive) | 0.215 | 0.0676 | 1.95 | -0.517 | 0.435 | -1.16 | -0.00501 | 0.272 (inactive) | -0.21 | 0.162 | -0.797 (inactive)
3 | Cc1ccc(/C=C/C=O)cc1 | 1.24 (inactive) | -0.22 | 0.248 (inactive) | 0.0672 (inactive) | -0.0637 (inactive) | 0.0324 (inactive) | -0.139 | -0.225 (inactive) | -0.104 (inactive) | 1.17 | 0.572 | -0.106 | 0.935 | 0.858 | 0.532 | 1.34 | -0.111 (inactive) | -0.758 | 0.427 | -0.64 (inactive)
4 | COCCCNC(=O)[C@@H]1c2ccccc2C(=O)N(Cc2ccccc2)[C@H]1c1ccc(CO)cc1 | -0.134 (inactive) | 0.603 | 0.481 (inactive) | -0.307 (inactive) | 0.239 (inactive) | 0.129 (inactive) | -0.0034 | -0.694 (inactive) | 0.572 (inactive) | -2.19 | 0.273 | 0.803 | 0.601 | 0.239 | 0.437 | 1.1 | -0.0918 (inactive) | 0.163 | 0.282 | 0.45 (inactive)
5 | CN1C(=O)C2C=CC(C(O)C=Cc3ccc([N+](=O)[O-])cc3)N(Nc3ccccc3)C2C1=O (stereo not given) | -1.84 (inactive) | -0.139 | 6.52 (inactive) | 1.48 (inactive) | 0.86 (inactive) | 1.32 (inactive) | -1.05 | -1.57 (inactive) | -3.82 (inactive) | -2.44 | -0.598 | -1.6 | -0.432 | -0.655 | -0.997 | -1.53 | -1.48 (inactive) | -0.634 | -0.681 | -0.408 (inactive)
6 | CCCCN1CC=CC23O[C@@H]4/C=C\CCCOC(=O)C4[C@H]2C(=O)N(CCCO)[C@@H]3C1=O (stereo not given in full) | -0.0884 (inactive) | 0.0927 | 0.897 (inactive) | 0.611 (inactive) | -0.746 (inactive) | 0.0888 (inactive) | -0.207 | 1.59 (inactive) | 0.593 (inactive) | 2.02 | -0.609 | 0.803 | 0.186 | -0.614 | -0.568 | -0.795 | 1.19 (inactive) | 0.16 | 0.597 | 0.216 (inactive)
7 | O=C(CS)NCCCCCNC(=O)[C@H]1C[C@H]2C(=O)NCC(=O)N2[C@H]1c1cccc(OCCO)c1 | 1.43 (inactive) | -0.142 | 0.0198 (inactive) | -0.851 (inactive) | -4 (inactive) | -2.1 (inactive) | -0.61 | 0.448 (inactive) | 1.08 (inactive) | 0.664 | 0.54 | 0.0451 | -0.203 | 0.304 | 0.111 | -0.342 | -0.0834 (inactive) | 0.127 | 0.112 | 0.768 (inactive)
8 | COCC(=C=CC[C@H](O)c1ccccc1OCCO)CCO | 0.0257 (inactive) | -0.206 | 2.69 (inactive) | -0.0718 (inactive) | -0.107 (inactive) | 0.0371 (inactive) | -0.509 | 0.281 (inactive) | 0.263 (inactive) | -0.397 | 0.474 | -0.233 | 0.304 | -0.48 | -0.0001 | -0.853 | -0.624 (inactive) | -0.345 | -0.654 | -0.323 (inactive)
9 | O=C1O[C@H](c2ccccc2)[C@H](c2ccccc2)N2[C@H]1[C@@H](C(=O)NC[C@H](O)c1ccccc1)[C@]1(C(=O)Nc3ccccc31)[C@H]2c1ccc(O)cc1 | 0.281 (inactive) | 0.0191 | 2.49 (inactive) | 1.29 (inactive) | -0.214 (inactive) | 1.29 (inactive) | -0.482 | -0.0983 (inactive) | -0.705 (inactive) | 0.152 | -0.184 | 0.279 | -0.454 | -2.03 | -3.84 | -3.2 | -0.104 (inactive) | -0.933 | -1.03 | -0.377 (inactive)
